SKN-1 inh: C. elegans SKN-1 inhibition. C. elegans VP596 Pgst-4::GFP/RFP ratio, acrylamide-induced, 24 h. inhibition, % at 21.8 µM. 360,000 compounds, 0.49% hits. AID 624304;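 active = interference check ratio from 0.5 to 1.5 plus GFP to RFP signal ratio inhibition reaching or exceeding a fixed threshold, cut at about 30% in these data, passing the limit was not always enough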
Mot1-301 SUMO: SUMOylation pathway inhibition by Mot1-301 growth rescue; S. cerevisiae Mot1-301 growth rescue, ATP luminescence, 38.5C; percent above DMSO median, 100 means doubled; growth rescue, % at 18.8 µM; 320,000 compounds, 1% hits; AID 2716;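 active = every valid replicate shows activation above 250% relative to neutral control wells; inactive = the rest, any valid replicate at or below 250%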
Efflux pump mplx: antifungal efflux pump inhibition, Nile Red retention | S. cerevisiae Candida pump triplex | inhibition, % at 10 µM | 330,000 compounds, 0.44% hits | AID 485275;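 active = plate passing quality check with inhibition over a set limit, or well fluorescence over plate mean plus 4 SD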;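 also: Nile Red retained in pooled yeast measured as flow cytometry median fluorescence; higher means more Nile Red kept so more efflux inhibition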
HGIII-sPLA2 inh: Inhibits HGIII-sPLA2 liposome hydrolysis, primary screen; 370,000 compounds, 0.56% hits; inhibition, % at 12.2 µM; Q9NZ20; QFRET BODIPY PC-A2 liposome hydrolysis, fluorescence;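 active = inhibition above mean plus 3 SD of compounds lying within the high and low control bounds, cut at about 19% in these data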
Target sequence (Q9NZ20 whole entry, looked up): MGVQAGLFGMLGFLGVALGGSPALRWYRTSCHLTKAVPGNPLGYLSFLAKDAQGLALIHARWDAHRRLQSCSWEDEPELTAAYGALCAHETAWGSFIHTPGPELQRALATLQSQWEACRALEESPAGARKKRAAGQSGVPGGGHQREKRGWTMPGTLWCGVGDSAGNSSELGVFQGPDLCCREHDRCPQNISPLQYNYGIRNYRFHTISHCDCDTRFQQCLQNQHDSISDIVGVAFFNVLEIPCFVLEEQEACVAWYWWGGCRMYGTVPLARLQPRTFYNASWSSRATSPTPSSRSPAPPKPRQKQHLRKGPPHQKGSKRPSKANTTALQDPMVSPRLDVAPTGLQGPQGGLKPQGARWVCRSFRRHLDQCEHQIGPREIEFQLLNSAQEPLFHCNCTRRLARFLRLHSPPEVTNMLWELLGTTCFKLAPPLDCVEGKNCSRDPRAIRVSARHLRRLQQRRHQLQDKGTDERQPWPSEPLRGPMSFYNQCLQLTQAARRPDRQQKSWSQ
Yeast cmpd fluor: compound fluorescence in yeast efflux pump counter-screen. shares compounds with Efflux pump mplx. S. cerevisiae AD/pABC3, flow cytometry. fluorescence ratio to DMSO, % at 10 µM. 1,700 compounds, 4% hits. AID 588517;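 active = fluorescence ratio to DMSO above its plate's cutoff, the plate mean ratio plus 5 SD, cut at about 210% in these data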;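 also: unstained yeast with no Nile Red so the signal is compound autofluorescence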
CaMdr1 efflux inh: inhibitors of Candida albicans Mdr1 efflux pump | shares compounds with Efflux pump mplx | S. cerevisiae AD/CaMDR1, Nile Red efflux, flow cytometry | inhibition, % at 10 µM | 1,700 compounds, 1% hits; in the data active = inhibition above about 26%;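 also: higher means more Nile Red retained so more efflux inhibition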
CaCdr2 efflux inh: blocks the Candida albicans Cdr2 efflux pump in yeast; AID 588520; Nile Red retention ratio vs DMSO, % at 10 µM; S. cerevisiae AD/CaCDR2, Nile Red retention, flow cytometry; shares compounds with Efflux pump mplx; 1,700 compounds, 4% hits; in the data active = Nile Red retention ratio vs DMSO above about 190%;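 also: higher ratio means more blocking of Cdr2 efflux of the dye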
Cdr1 pump inh: inhibitors of Candida albicans Cdr1 efflux pump; shares compounds with Efflux pump mplx; 1,700 compounds, 1% hits; AID 588522; S. cerevisiae AD/CaCDR1, Nile Red efflux, flow cytometry; inhibition, % at 10 µM;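 active = inhibition above the screen-wide mean plus twice its standard deviation, cut at about 32% in these data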
A number is an active result; n = inactive; x = not tested or not shown. A selection: hits, their analogues and other compounds. The true share with any hit is near 2.2%.

SMILES	SKN-1 inh	Mot1-301 SUMO	Efflux pump mplx	HGIII-sPLA2 inh	Yeast cmpd fluor	CaMdr1 efflux inh	CaCdr2 efflux inh	Cdr1 pump inh
CNC(=O)c1c(NC(=O)c2ccc(N3C(=O)CCC3=O)cc2)sc2c1CCCC2	n	n	n	n	x	x	x	x
COC(=O)c1ccc(CSc2nnc3c(n2)[nH]c2ccccc23)cc1	n	n	0.5	n	n	n	n	n
CNC(=S)NNC(=O)c1sccc1OCc1ccc(Cl)cc1Cl	n	x	n	n	x	x	x	x
COC(=O)[C@]12C[C@H](CC(=O)NCC3CCCCC3)C(=O)N(Cc3ccc(Cl)cc3Cl)C1=C[C@H](C1CCCC1)O[C@@H]2C	x	x	x	n	x	x	x	x
COc1ccccc1C(=O)COC(=O)CNC(=O)c1ccc(Br)o1	n	n	n	n	x	x	x	x
CCCS(=O)(=O)NC(=O)C1(C)CCCN(C(=O)c2cc3ccccc3s2)C1 (configuration not stated)	n	x	x	n	x	x	x	x
COc1ccccc1C(=O)Nc1ccnn1C1CCN(Cc2cnc(N(C)C)s2)CC1	n	n	n	n	x	x	x	x
C[C@@H]1CN([C@@H](C)CO)C(=O)CCCn2cc(nn2)CO[C@H]1CN(C)S(=O)(=O)c1ccc2ccccc2c1	n	x	x	n	x	x	x	x
O=C(NC1CCCCN(Cc2ccc(Cl)cc2)C1=O)c1ccc(COc2ccccc2)cc1 (configuration not stated)	x	x	x	n	x	x	x	x
Cc1ccc(-c2cc(C(=O)Nc3ccc(S(=O)(=O)Nc4onc(C)c4C)cc3)c3ccccc3n2)cc1	n	x	0.6	n	n	n	n	n
COc1ccc(C(=O)NC23CC4CC(CC(C4)C2)C3)cc1	n	n	n	n	x	x	x	x
O=C(C[n+]1ccccn1)c1ccccc1	n	n	n	n	x	x	x	x
O=C(CSc1nnc2ccccn12)NNC(=O)c1ccccc1	n	n	n	n	x	x	x	x
COCO/C=C(\NC(C)=O)c1ccccc1	n	n	1.0	n	n	n	n	n
O=C(Oc1ccc2c(=O)c(Oc3ccc4ccccc4c3)coc2c1)c1cncc(Br)c1	n	n	1.2	n	n	n	n	n
Cc1cc(Nc2cccc(C(F)(F)F)c2)cc(=O)n1-c1cccc(C(F)(F)F)c1	x	x	x	n	x	x	x	x
Cc1ccc(C)n1-n1c(C)nc2sc3c(c2c1=O)CCCCC3	n	x	n	n	x	x	x	x
Cn1c(N)nc(N)c(NC=O)c1=O	n	x	x	n	x	x	x	x
CCOc1cc(C(=O)NCC(C)(C)CNC(=O)c2cc(OCC)c(OCC)c(OCC)c2)cc(OCC)c1OCC	n	n	n	n	x	x	x	x
CCSc1cc(N2CCCC2)nc(-c2ccccc2)n1	n	n	n	n	x	x	x	x
O=C(CCl)Nc1ccc2c(c1)OCO2	n	n	1.2	n	n	n	n	n
CCN1C(=O)c2cccc3c(S(=O)(=O)N(C(=O)c4cccnc4)c4ccc(OC)cc4)ccc1c23	n	n	13	n	n	n	n	n
O=C(CN1CCOCC1)Nc1ccc(Br)cc1	n	n	n	n	x	x	x	x
CN1CCCC1CCNc1ccc2sc3ccccc3c(=O)c2c1 (configuration not stated)	n	n	2.0	n	254	n	n	n
COc1cccc(CNn2c(-c3cccc(C)c3)nc3ccccc3c2=O)c1	n	n	n	n	x	x	x	x
CCCOc1ccc(-c2nc(N3CCN(C)CC3)c3ccccc3n2)cc1	n	n	1.0	n	n	n	n	n
C/C(=N\NC(=O)c1cc(Cl)ccc1O)c1ccc(Br)s1	n	n	7.6	n	n	n	n	n
COc1cc(/C=N/NC(=O)c2ccc3c(c2)OCCO3)c(Br)c(Br)c1O	n	n	n	n	x	x	x	x
CCCC(C)C(=O)NC1CCCCN(C)C1=O (configuration not stated)	x	x	x	n	x	x	x	x
Cc1cccc(C)c1NC(=O)C1c2ccccc2OCC(=O)N1Cc1ccccc1 (configuration not stated)	n	x	x	n	x	x	x	x

From PubChem BioAssay
